# According to PubChem BioAssay (NCI):
# Values joined by “and” are separate entries in the source; they are usually repeats but may differ in a detail not shown here. Identical values can stand only once. The panel holds about 79,000 compounds, 15% with a hit somewhere; the sample as a whole holds those more often. The source holds several records for some structures; these can differ, active in one and inactive in another. Active and inactive are the calls of the source. Rule as the data show it: active = growth inhibition above about 70%; inactive = the rest.
# Experiments:
# [1] = NCI Yeast Anticancer Drug Screen. Data for the rad50 strain (AID 155);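 also: 0% = growth of vehicle-only cultures of the same strain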; conditions: S. cerevisiae rad50 strain growth inhibition, stronger effect = higher value
# Procedure, shortened: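 Vehicle-treated cultures provide the reference for the growth inhibition reported for compound-exposed, repair-deficient yeast.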
# [2] = NCI Yeast Anticancer Drug Screen. Data for the mec2-1 strain (AID 157); conditions: S. cerevisiae mec2-1 strain, stronger effect = higher value
# Procedure, shortened: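 Test agents were screened against the mec2-1 yeast strain, with defined DNA repair or cell cycle alteration. Growth was scored as inhibition against vehicle-only controls.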
# [3] = NCI Yeast Anticancer Drug Screen. Data for the sgs1 mgt1 strain (AID 161);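 also: 0% = growth of cultures given vehicle only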; conditions: S. cerevisiae sgs1 mgt1 strain, stronger effect = higher value
# Procedure, shortened: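 Test agents were incubated with a DNA-repair-mutant yeast strain. Growth was then read and compared against vehicle-treated controls.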
# [4] = NCI Yeast Anticancer Drug Screen. Data for the cln2 rad14 strain (AID 165);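 also: 0% = growth equal to vehicle treated cultures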; conditions: S. cerevisiae cln2 rad14 strain, stronger effect = higher value
# Procedure, shortened: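 Growth of compound-exposed yeast (cln2 rad14 genotype) measured and expressed as inhibition relative to vehicle.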
# [5] = NCI Yeast Anticancer Drug Screen. Data for the bub3 strain (AID 167); conditions: S. cerevisiae bub3 mutant strain, stronger effect = higher value
# Procedure, shortened: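 Mutant yeast screening strain plus compound; vehicle-treated cultures serve as the 0% inhibition reference.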
# [6] = NCI Yeast Anticancer Drug Screen. Data for the mlh1 rad18 strain (AID 175); conditions: S. cerevisiae mlh1 rad18 strain growth inhibition, stronger effect = higher value
# Procedure, shortened: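 In this whole-cell yeast screen, a strain with altered DNA damage repair is challenged with compound, and its growth is measured against matched vehicle-treated controls.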
# [7] = at 5.0 µM (retest, dose inferred, filed as 0.5)
# [8] = at 50.0 µM (retest, dose inferred, filed as 5.0)
Structure (SMILES),"growth inhibition [1, 7]","growth inhibition [1, 8]",growth inhibition ([1]; at 50.0 µM),"growth inhibition [2, 7]","growth inhibition [2, 8]",growth inhibition ([2]; at 50.0 µM),"growth inhibition [3, 7]","growth inhibition [3, 8]",growth inhibition ([3]; at 50.0 µM),"growth inhibition [4, 7]","growth inhibition [4, 8]",growth inhibition ([4]; at 50.0 µM),"growth inhibition [5, 7]","growth inhibition [5, 8]",growth inhibition ([5]; at 50.0 µM),"growth inhibition [6, 7]","growth inhibition [6, 8]",growth inhibition ([6]; at 50.0 µM)
CCN(CC)Cc1cc2[nH]c3c4ccc(Cl)cc4ncc3c2cc1OC (tested in a mixture with another compound),3% (inactive),71% (active),59.4% (inactive) and 65% (inactive),2% (inactive),58% (inactive),38.8% (inactive) and 66% (inactive),0% (inactive),48% (inactive),55.1% (inactive) and 74.2% (active),-2% (inactive),47% (inactive),-1.65% (inactive) and 29.1% (inactive),4% (inactive),58% (inactive),44.8% (inactive) and 48.6% (inactive),3% (inactive),74% (active),64.3% (inactive) and 77.5% (active)
Cc1cc(=O)[nH]c2ccc(Cc3ccc(N)cc3)cc12,-3% (inactive),12% (inactive),6.25% (inactive) and 15.6% (inactive),9% (inactive),22% (inactive),1.7% (inactive) and 0.45% (inactive),15% (inactive),27% (inactive),14.6% (inactive) and 1.2% (inactive),0% (inactive),-2% (inactive),13.2% (inactive) and 31.4% (inactive),3% (inactive),10% (inactive),19.1% (inactive) and -13.5% (inactive),21% (inactive),22% (inactive),11.8% (inactive) and -1% (inactive)
CCOC(=O)[C@H]1Nc2ccc([N+](=O)[O-])cc2C2c3ccccc3CC21 (stereo partly specified),32% (inactive),91% (active),80.3% (active),-11% (inactive),48% (inactive),87.8% (active),24% (inactive),93% (active),91.2% (active),8% (inactive),91% (active),86.3% (active),6% (inactive),89% (active),88.2% (active),17% (inactive),90% (active),84% (active)
Cc1nc2ccccc2cc1CCl,-113% (inactive),91% (active),82.5% (active),-44% (inactive),46% (inactive),59.5% (inactive),-51% (inactive),91% (active),63.8% (inactive),-47% (inactive),80% (active),70.3% (active),-69% (inactive),76% (active),32.9% (inactive),-122% (inactive),90% (active),69.8% (inactive)
Cc1cc(N)c(S)cc1C,6% (inactive) and -2% (inactive),25% (inactive) and 28% (inactive),65.1% (inactive) and 25.8% (inactive),-8% (inactive) and 0% (inactive),25% (inactive) and 31% (inactive),19.9% (inactive) and 24.2% (inactive),1% (inactive),44% (inactive) and 37% (inactive),21.3% (inactive) and 50.4% (inactive),-1% (inactive) and -7% (inactive),2% (inactive) and 7% (inactive),-50% (inactive) and 30.4% (inactive),-2% (inactive) and 1% (inactive),59% (inactive) and 47% (inactive),42.9% (inactive) and 75.5% (active),2% (inactive) and -2% (inactive),70% (active) and 40% (inactive),59.8% (inactive) and 77% (active)
C=CCCC(=O)O,6% (inactive),7% (inactive),1.25% (inactive) and 2.45% (inactive),7% (inactive),2% (inactive),-2.15% (inactive) and -0.6% (inactive),5% (inactive),3% (inactive),-11.3% (inactive) and 4.3% (inactive),4% (inactive),4% (inactive),54.4% (inactive) and 5.75% (inactive),4% (inactive),1% (inactive),64.5% (inactive) and 9.55% (inactive),0% (inactive),2% (inactive),-40.5% (inactive) and 0.95% (inactive)
O=C(Nc1ccc(C(=O)O)c(O)c1)c1ccccc1,-2% (inactive),40% (inactive),1.35% (inactive) and -5.6% (inactive),-12% (inactive),-26% (inactive),0.7% (inactive) and -0.4% (inactive),0% (inactive),0% (inactive),-20% (inactive) and 3.05% (inactive),-4% (inactive),-5% (inactive),-26.9% (inactive) and 14.5% (inactive),1% (inactive),6% (inactive),15.7% (inactive) and 12.3% (inactive),-3% (inactive),6% (inactive),8.1% (inactive) and -3.2% (inactive)
COc1ccc2cc(C(C)=O)c3ccccc3c2c1,11% (inactive),93% (active),94.2% (active),-34% (inactive),95% (active),86.5% (active),1% (inactive),88% (active),96.2% (active),-2% (inactive),77% (active),-8.2% (inactive),-68% (inactive),94% (active),2.7% (inactive),2% (inactive),95% (active),97% (active)
Cc1ccc(S(=O)(=O)SC/C=C\CSS(=O)(=O)c2ccc(C)cc2)cc1,4% (inactive) and 51% (inactive),97% (active) and 95% (active),93.3% (active) and 74.7% (active),14% (inactive) and -2% (inactive),97% (active),97% (active) and 5.65% (inactive),12% (inactive) and 67% (inactive),95% (active) and 97% (active),95.8% (active) and 76.7% (active),3% (inactive) and 12% (inactive),94% (active),88.6% (active) and 22.6% (inactive),12% (inactive) and 17% (inactive),99% (active) and 98% (active),96.5% (active) and -3.05% (inactive),2% (inactive) and 53% (inactive),98% (active) and 95% (active),95.9% (active) and 41.2% (inactive)
O=C(CCN1CCN2c3ccccc3CCC2C1)c1ccc(F)cc1 (stereo unspecified),51% (inactive) and 17% (inactive),86% (active) and 98% (active),95.7% (active) and 83.2% (active),63% (inactive) and 22% (inactive),88% (active) and 97% (active),91.5% (active) and 43.5% (inactive),74% (active) and -2% (inactive),96% (active) and 100% (active),97.2% (active) and 89.7% (active),65% (inactive) and -5% (inactive),64% (inactive) and 98% (active),93.5% (active) and 22.4% (inactive),60% (inactive) and 78% (active),84% (active) and 99% (active),97.8% (active) and 95.2% (active),82% (active) and 40% (inactive),96% (active) and 99% (active),98.5% (active) and 45% (inactive)
CCCCCCC(CCCCCCCCCCC(=O)OCC(CC)CC)OC(=O)CC (stereo unspecified),-4% (inactive),-4% (inactive),21.2% (inactive),-3% (inactive),-6% (inactive),7.9% (inactive),-4% (inactive),-23% (inactive),7.4% (inactive),-2% (inactive),-13% (inactive),21.4% (inactive),-3% (inactive),-5% (inactive),-6.9% (inactive),-3% (inactive),-6% (inactive),39.5% (inactive)
CC(=O)OC1COC(n2c(N)c(C#N)c(-c3ccccc3)c(C#N)c2=S)C(OC(C)=O)C1OC(C)=O (stereo unspecified),-10% (inactive) and 1% (inactive),3% (inactive) and 74% (active),25.8% (inactive) and 46% (inactive),-12% (inactive) and 1% (inactive),3% (inactive) and 57% (inactive),16.4% (inactive) and 40.7% (inactive),-7% (inactive) and 2% (inactive),16% (inactive) and 48% (inactive),73.2% (active) and 65% (inactive),-18% (inactive) and 1% (inactive),-17% (inactive) and 61% (inactive),-6.15% (inactive) and 14.3% (inactive),-11% (inactive) and 4% (inactive),-33% (inactive) and 79% (active),35.7% (inactive) and 4.05% (inactive),-7% (inactive) and -2% (inactive),8% (inactive) and 73% (active),62.9% (inactive) and 56.9% (inactive)
